We go through 21 compounds from PubChem BioAssay (NCI).

The panel holds about 83,000 compounds, 20% with a hit somewhere; the sample as a whole holds those more often.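 How to read the values: 0–100, growth inhibition (40 = 60% inhibited); 0, no net growth; -100 to 0, cell death (-40 = 40% of starting cells died; -100 = all dead).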 Unmarked numbers belong to inactive results. The source made the active and inactive calls. Rule for the calls: active = growth percent below 10; inactive = the rest.

Among the test systems are BT-549 breast; MDA-MB-435 melanoma; SW-620 colon; HCC-2998 colon; KM12 colon; MCF7 breast; HCT-116 colon.
Assay in all cases: NCI-60 one-dose screen, 48 h (100 = growth as untreated, 0 = no growth, -100 = all killed)
Common to all, as to settings: 10 µM unless noted

Take `Clc1ccc2oc3c(NCCCN4CCOCC4)c4ccccc4nc3c2c1`: the growth is 67.8% in the assay on BT-549 breast; 22% with MDA-MB-435 melanoma; 15% with SW-620 colon; 28.9% with HCC-2998 colon; 26.5% in the assay on KM12 colon.

Consider `Cc1cccc(/C=C/c2nn3c(-c4ccco4)nnc3s2)c1`, for which the growth in the assay with BT-549 breast was 90.8%; with MDA-MB-435 melanoma it was 95.8%; with MCF7 breast it was 78.5%; with HCT-116 colon, 106%; in the assay with HCC-2998 colon, 95%; in the assay with KM12 colon, 105%.

With `C=CCn1c(SCC(=O)c2ccc(Br)cc2)nnc1-c1c[nH]c2ccccc12`, the growth in the assay with BT-549 breast was 106%; in the assay on MDA-MB-435 melanoma, 108%; in the assay on MCF7 breast, 97.9%; with HCT-116 colon, 93.5%; with HCC-2998 colon it was 104%; in the assay with KM12 colon it was 102%.

Take `Cc1cccc2sc(/N=C(\N)C(Br)Br)nc12`: the growth is 30.2% in the assay with BT-549 breast; 12.3% in the assay on MDA-MB-435 melanoma; -13.3% (active) in the assay on MCF7 breast; -29.1% (active) with HCT-116 colon; 4.99% (active) in the assay on HCC-2998 colon; 9.77% (active) in the assay on KM12 colon.

Consider `CC(C)(C)Nc1nc2c(OCCc3ccccc3)cccn2c1-c1cccc(F)c1`, for which the growth with BT-549 breast is 11.8%; in the assay on MDA-MB-435 melanoma, 2.41% (active); with MCF7 breast, -13.4% (active); with HCT-116 colon, -32.8% (active); in the assay with HCC-2998 colon it was 4.84% (active); in the assay with KM12 colon it was 4.77% (active).

For `O=C(CSc1nnc(-c2ccc3nc(-c4ccc(Cl)cc4)[nH]c3c2)o1)Nc1ccc(C(=O)/C=C/c2ccc(Cl)cc2)cc1`, the growth in the assay with BT-549 breast was 99.6%; in the assay with MDA-MB-435 melanoma it was 99.9%; with MCF7 breast it was 55.2%; with HCT-116 colon, 77.8%; in the assay on HCC-2998 colon, 116%; with KM12 colon, 99.3%.

On to `Nc1c(C(=O)Nc2ccc(C(F)(F)F)cc2)sc2nc(-c3cnccn3)cc(-c3cccs3)c12`, for which the growth in the assay on BT-549 breast is 22.5%; with MDA-MB-435 melanoma it was 95.4%; in the assay on MCF7 breast, 75.8%; in the assay with KM12 colon it was 95.6%.

As for `N[C@@H](Cc1cn(-c2c3ccccc3nc3ccccc23)nn1)C(=O)O`, the growth is 117% with BT-549 breast; 104% in the assay on MDA-MB-435 melanoma; 73.9% in the assay on MCF7 breast; 106% with HCT-116 colon; 117% with HCC-2998 colon.

Regarding `COc1ccc(-c2csc(N/N=C/c3c(-c4ccc(S(C)(=O)=O)cc4)nc4ccccn34)n2)cc1`, the growth is 115% in the assay with BT-549 breast; 101% in the assay on MDA-MB-435 melanoma; 89.1% in the assay on MCF7 breast; 104% in the assay with HCT-116 colon; 115% in the assay with HCC-2998 colon.

Turning to `CN(C)CCCOc1c2ccc(Cl)cc2nc2c1oc1ccccc12`, the growth with BT-549 breast is 8.05% (active); in the assay with MDA-MB-435 melanoma, -51.9% (active); in the assay with HCT-116 colon it was 1.47% (active); in the assay with HCC-2998 colon, -58.1% (active); with KM12 colon it was 0.963% (active).

As for `Cc1sc2c(c1C)c(=O)nc1c(-c3nc(-c4ccc(F)cc4)no3)n[nH]n12`, the growth with BT-549 breast was 102%; in the assay on MDA-MB-435 melanoma it was 105%; with MCF7 breast it was 89.7%; in the assay on HCT-116 colon, 103%; in the assay on HCC-2998 colon it was 104%.

Regarding `Fc1ccc(-c2cc3nc(C(Cl)Cl)nc(-c4ccccc4)n3n2)cc1`, the growth is 46.5% with BT-549 breast; 6.42% (active) in the assay with MDA-MB-435 melanoma; 8.55% (active) in the assay on MCF7 breast; -54.7% (active) in the assay on HCT-116 colon; -37.7% (active) in the assay on KM12 colon.

`COc1cc(-c2nc3ccc(-c4nnc(SCC(=O)Nc5ccc(C(C)=O)cc5)o4)cc3[nH]2)cc(OC)c1OC`: the growth is 108% in the assay with BT-549 breast, 108% in the assay on MDA-MB-435 melanoma, 106% with HCT-116 colon and 112% in the assay with HCC-2998 colon.

For the compound `COc1ccccc1/C=C/C=N/NC1=NC2C(S1)N(C)C(=O)N2C` (configuration not stated), the growth is 67.8% in the assay on BT-549 breast; -57.1% (active) with MDA-MB-435 melanoma; 19.9% in the assay on MCF7 breast; 35.9% in the assay with HCT-116 colon; 18.2% in the assay with KM12 colon.

Regarding `O=C(CCN1C(=O)/C(=C/c2ccccc2F)SC1=S)N1CCOCC1`, the growth in the assay on BT-549 breast was 108%; in the assay with MDA-MB-435 melanoma, 80.8%; in the assay with HCT-116 colon it was 81.9%; with HCC-2998 colon, 115%; in the assay with KM12 colon, 80.8%.

Take `CN1C(=O)N(c2ccccc2)C2N=C(N/N=C/c3ccccc3)SC21` (configuration not stated): the growth in the assay on BT-549 breast was 52.4%; in the assay with MDA-MB-435 melanoma, -24.9% (active); in the assay with MCF7 breast, 24%; in the assay with HCT-116 colon it was 22.5%; in the assay on HCC-2998 colon, 51.5%; in the assay on KM12 colon, 22%.

Consider `N/C(=N\c1nc2c(Br)cccc2s1)C(Br)Br`, for which the growth was 29.2% with BT-549 breast; -48.2% (active) in the assay on MDA-MB-435 melanoma; -39.2% (active) in the assay on SW-620 colon; 3.14% (active) in the assay on HCC-2998 colon; 3.67% (active) in the assay on KM12 colon.

For the compound `OC1CCN(CCCOc2c3ccccc3nc3c2oc2ccccc23)CC1`, the growth is 7.19% (active) with BT-549 breast; -10.5% (active) in the assay on MDA-MB-435 melanoma; 0.978% (active) in the assay on MCF7 breast; 3.79% (active) in the assay with HCT-116 colon; -12.4% (active) in the assay with HCC-2998 colon; 5.22% (active) in the assay on KM12 colon.

On to `N#Cc1nc(-c2ccccc2)oc1S(N)(=O)=O`, for which the growth with BT-549 breast was 67.6%; with MDA-MB-435 melanoma, 42.5%; in the assay with MCF7 breast, 30.9%; in the assay on HCT-116 colon, 46.8%; with HCC-2998 colon, 110%; with KM12 colon, 83.9%.

`COc1cc(/C=C/C(=O)c2ccccc2)ccc1Oc1nc(NCCO)nc(N2CCOCC2)n1`: the growth in the assay with BT-549 breast was 92.4%; in the assay on MDA-MB-435 melanoma, 93.1%; with MCF7 breast, 46.9%; with HCT-116 colon it was 69.5%; in the assay with HCC-2998 colon it was 113%; with KM12 colon it was 102%.

Take `O=C1NC(=C(Cl)Cl)/C(=N/S(=O)(=O)N2CCCCC2CC2(C(F)(F)F)N=N2)N1` (configuration not stated): the growth in the assay with BT-549 breast is 68%; in the assay with MDA-MB-435 melanoma it was 41.6%; in the assay on MCF7 breast it was 9.63% (active); with HCT-116 colon it was -28.8% (active); in the assay on KM12 colon, 9.36% (active).
